Rows were chosen to be rich in hits. Some 2.8% of all compounds tested hit in one or more screens of this group.
DRD3 agonist: activates the human D3 dopamine receptor; 0.58% of 410,000 active; D3R DiscoveRx beta-arrestin cells, luminescence, 90 min; AID 652048; max activation, %; P35462; in the data active = max activation above about 30%
Target sequence (P35462 whole entry, looked up): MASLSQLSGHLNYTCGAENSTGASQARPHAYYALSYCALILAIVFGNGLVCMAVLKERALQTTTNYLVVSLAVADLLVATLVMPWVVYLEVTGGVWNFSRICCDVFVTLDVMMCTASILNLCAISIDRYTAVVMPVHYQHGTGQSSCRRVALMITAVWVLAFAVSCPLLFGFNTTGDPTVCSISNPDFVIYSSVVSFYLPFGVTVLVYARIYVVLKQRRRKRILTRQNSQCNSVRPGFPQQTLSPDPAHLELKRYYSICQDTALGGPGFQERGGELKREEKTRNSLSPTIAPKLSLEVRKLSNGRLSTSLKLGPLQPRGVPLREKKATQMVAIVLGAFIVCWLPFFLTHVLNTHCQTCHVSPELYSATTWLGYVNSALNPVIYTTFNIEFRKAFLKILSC
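Agonist mode: compounds and dopamine controls were applied to plated cells for 90 min at 37 degrees C after an overnight attachment at 1500 cells/well. Luminescent read-out followed 30 - 60 minutes at room temperature with DiscoveRx detection reagent.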
Giardia killer: Giardia lamblia killing | Giardia lamblia trophozoite viability | activity change, % at 7.66 µM, hits read low | AID 540267 | 0.15% of 340,000 active; in the data active = activity change below about -80%; inconclusive = between about -30% and that limit;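 also: parasites exposed to compound for two days anaerobically before the ATP read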
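Anaerobic 48 hrs incubation at 37 deg C of 100 trophozoites/well with test compounds; ATPLite 1-Step luminescence, 15-30 min RT, reports cellular ATP as viability.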
DRD3 antagonist: antagonists of human D3 dopamine receptor; D3R cells, DiscoveRx beta-arrestin luminescence, antagonist mode; active compounds read low; max response, negative = inhibition, %; 2.5% of 360,000 active; AID 652054; in the data active = max response below about -50%; inconclusive = no clear call, values can overlap the other calls
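Cells expressing the human receptor were seeded at 1500 cells/well, incubated overnight at 37 degrees C in 5% CO2, then exposed to library compounds with dopamine controls for 90 minutes at 37 degrees C before luminescent detection.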
B2AR arrestin: beta2AR (human) beta-arrestin recruitment activity; beta-arrestin recruitment to beta2AR, cell-based reporter; Potency, µM (doses to about 46.1 µM), most hits filed as activators; 0.02% of 330,000 active; AID 492947; active = well fitted activation curve with a large enough effect; inconclusive = small, poorly fitted or top-dose-only effect; also: nearly all actives have a fitted effect of over 65% in size
Numbers stand for hits; . = inactive; ? = inconclusive; / = not tested or not shown.

SMILES | DRD3 agonist | Giardia killer | DRD3 antagonist | B2AR arrestin
Cc1cccc2c(=O)c(C(=O)NCCc3ccccc3)c[nH]c12 | . | . | . | .
Cn1c(CN2CCCCC2)nc2cc(NS(=O)(=O)c3ccc(Cl)cc3)ccc21 | . | . | -65 | .
COc1ccc(-c2cc(C3C4C=CCC(C)C4C(=O)N3Cc3ccccc3)ccc2F)cc1OC (stereo unspecified) | / | . | / | /
CCCC[n+]1ccn(C2=C([O-])c3ccccc3C(=O)/C2=N\S(=O)(=O)c2ccc(Br)cc2)c1 | . | . | . | .
Cc1cc(C)c(NC(=O)CN(CC(=O)O)CC(=O)O)c(C)c1Br | . | / | / | /
CCc1sc(-c2cc3cccc(OC)c3oc2=O)nc1-c1ccccc1 | / | . | / | /
Oc1c(Br)cc(Br)cc1CNc1cccc2cccnc12 | . | . | -57.8 | .
O=C(NCc1ccccc1Cl)c1ccc(Nc2nc3ccccc3n3nnnc23)cc1 | . | . | / | /
COc1cc(NS(=O)(=O)c2ccc(C(=O)O)cc2)c2nc(C)ccc2c1 | / | . | / | /
COC(=O)C1=C[C@@H](C(=O)OC)C2C3=C(C(=O)[C@]2(C)NC(=O)c2ccccc2)[C@H](C)n2c(=O)n(-c4ccccc4)c(=O)n2[C@@H]3C1 (stereo partly specified) | / | . | / | /
CC(C)CC(CSc1ccc(Br)cc1)N1CCN(C)CCC1=O (stereo unspecified) | / | . | / | /
CCOC(=O)N1CCc2c(sc3nc(SC(C)C)n(N)c(=O)c23)C1 | 31 | . | . | .
N#C/C(=C\c1ccco1)C(=O)NCc1ccccc1 | . | . | . | .
Cc1cccc2c1Sc1ccc(Cl)cc1CC2N1CCNCC1 (stereo unspecified) | . | . | -53 | /
O=C(NCc1ccc2c(c1)CCN2C(=O)c1ccc(F)cc1)c1ccco1 | . | / | / | /
CCOc1ccc(C(=O)CCN2CCCCC2)cc1 | . | . | . | .
CC(C)n1nnnc1-c1cccc(Cl)c1 | . | . | -51 | .
COc1ccc(-c2cc(NCc3ccc(C)cc3)n3cnnc3n2)cc1 | . | / | / | /
CCC(C)(C)N1CC(=O)N(Cc2ccccc2)C(c2ccc(OC)cc2)C1=O (stereo unspecified) | . | . | -52 | .
Cc1ccc(S(=O)(=O)C2(C(=O)Nc3cccnc3)CC2)cc1 | . | . | -63 | .
O=c1[nH]c(CN2CCN(Cc3ccccc3)CC2)nc2scc(-c3ccccc3)c12 | . | . | -82 | .
CC1(C)Cc2cccc(C(=O)NCc3ccco3)c2O1 | . | ? | ? | .
OCCN1CCN(CC/C=C2/c3ccccc3CSc3ccccc32)CC1 | . | . | -104.6 | /
CC1Oc2cc3oc4c(O)c5c(cc4c(=O)c3c(O)c2C1(C)C)C=CC(C)(C)O5 (stereo unspecified) | 44 | . | . | /
COc1ccccc1N1CCN(C(=O)c2cc3c(=O)oc4ccccc4c3s2)CC1 | . | / | / | /
SMILES | DRD3 agonist | Giardia killer | DRD3 antagonist | B2AR arrestin
COC(=O)[C@H](C)N(Cc1ccc(Cl)c(Cl)c1)S(=O)(=O)CCN1CCCC1 | . | . | -68 | .
Cc1ccc(SC[C@H](Cc2ccccc2)N2CCN(CCc3ccccc3)CCC2=O)cc1 | . | . | -58 | .
O=c1c2c3c(sc2nnn1Cc1ccc(Br)cc1)CCCC3 | . | / | / | /
CC(=O)c1cc(-c2ccccc2)n(CC(=O)Nc2ccc(C)cc2C)c1C | . | / | / | /
S=c1nc(-c2ccccn2)c(-c2ccccn2)n[nH]1 | . | / | -78 | /
CCN(CC)c1ccc(CNS(=O)(=O)c2cc3c(cc2C)NC(=O)CO3)cc1 | . | / | / | /
CC(=O)Nc1ccc(NC(=O)C2Cc3c(-c4cccc(NC(C)=O)c4)ccnc3O2)cc1 (stereo unspecified) | . | / | . | /
COc1ccc2[nH]c3c(c2c1)CCN1C(=O)C(CC(=O)NCCC2=CCCCC2)C[C@H](C(=O)N2CCOCC2)[C@@]31CCC1CCCC1 (stereo partly specified) | . | . | -52 | .
C(=NN1CCCCCC1)c1ccccc1 | . | . | . | /
Cc1cc(C)n(-c2cc(N3CCN(S(=O)(=O)c4ccc5ccccc5c4)CC3)ccc2[N+](=O)[O-])n1 | . | . | -55.1 | .
Cn1c(-c2sccc2OCc2ccccc2)n[nH]c1=S | . | . | -54 | .
COC(=O)c1sccc1NC(=O)c1cc(-c2cc(C)ccc2C)nc2ccccc12 | . | . | . | .
CCOC(=O)C1(Cc2ccccc2C)CCCN(C(=O)CN2CCCCC2=O)C1 (stereo unspecified) | 58 | . | . | .
Cc1ccc(S(=O)(=O)N2CCN(c3nc(-c4cccs4)nc4nc[nH]c34)CC2)cc1 | / | . | / | /
CCOC(=O)c1cccc(NC(=O)CN(C)S(=O)(=O)c2cnc[nH]2)c1 | . | . | . | .
O=C(C1CCCN1S(=O)(=O)c1cccc2cccnc12)N1CCn2c1nc1ccccc12 (stereo unspecified) | . | . | ? | .
O=S(=O)(NCC1CCCO1)c1cc(Cl)ccc1Cl (stereo unspecified) | . | . | . | .
CCC(CNc1cc(OC)cc2cccnc12)NC1CCCCC1 (stereo unspecified) | . | . | -57 | .
Nc1nc(N2CCN(C/C=C/c3ccccc3)CC2)nc2ccccc12 | . | . | -64 | .
CC(N=C1NS(=O)(=O)c2ccccc21)C(=O)NCCCc1ccccc1 (stereo unspecified) | . | . | . | .
O=C(N/N=C/c1cc2c(cc1Br)OCO2)c1ccccn1 | . | . | . | .
O=C(CSc1nc2ccccc2c(=O)n1-c1ccc(F)cc1)Nc1cc(S(=O)(=O)N2CCOCC2)ccc1Cl | . | . | . | 16.4µM
CC(=O)c1c(C)[nH]c(C(=O)COC(=O)c2ccc(Cl)nc2)c1C | . | . | . | .
CC(COc1ccccc1)NC(C)C(O)c1ccc(O)cc1 (stereo unspecified) | . | . | -87 | .
COC(=O)C1=C(C)N(Cc2ccccc2)C(=NCc2ccccc2)N[C@H]1c1cccc(C(F)(F)F)c1 | 33 | . | . | .
CC(=O)N(C1=C(Cl)C(=O)c2ccccc2C1=O)C1CCCCC1 | . | . | -85.0 | .
O=[N+]([O-])c1cccc(Cl)c1NCCNS(=O)(=O)c1ccc(Cl)cc1 | . | . | . | .
Cc1ccc(-c2cccc(C(=O)NCc3ccccc3)n2)c2ccccc12 | . | . | -59 | .
O=[N+]([O-])c1ccc(Cl)c(/C=N/N2CCN(Cc3ccccc3)CC2)c1 | . | . | . | .
COC(=O)[C@]1(Cc2ccccc2)N[C@H](CN(C)C(=O)Nc2ccccc2)[C@@H]2C(=O)N(C)C(=O)[C@@H]21 | . | . | . | .

Source: PubChem
